Test results taken from ChEMBL document CHEMBL1961873, “Compounds: GSK PKIS; Assays: Nanosyn kinase panel” (2012).

Columns and labels:
[1] = biological target: MAP/microtubule affinity-regulating kinase 3 (Homo sapiens) (UniProt P27448); conditions: at 1 µM;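 note: reported values are averaged percent inhibition of MARK3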
[2] = biological target: T1, MAP/microtubule affinity-regulating kinase 4 (Homo sapiens) (UniProt Q96L34); conditions: at 0.1 µM
T1 sequence (whole entry): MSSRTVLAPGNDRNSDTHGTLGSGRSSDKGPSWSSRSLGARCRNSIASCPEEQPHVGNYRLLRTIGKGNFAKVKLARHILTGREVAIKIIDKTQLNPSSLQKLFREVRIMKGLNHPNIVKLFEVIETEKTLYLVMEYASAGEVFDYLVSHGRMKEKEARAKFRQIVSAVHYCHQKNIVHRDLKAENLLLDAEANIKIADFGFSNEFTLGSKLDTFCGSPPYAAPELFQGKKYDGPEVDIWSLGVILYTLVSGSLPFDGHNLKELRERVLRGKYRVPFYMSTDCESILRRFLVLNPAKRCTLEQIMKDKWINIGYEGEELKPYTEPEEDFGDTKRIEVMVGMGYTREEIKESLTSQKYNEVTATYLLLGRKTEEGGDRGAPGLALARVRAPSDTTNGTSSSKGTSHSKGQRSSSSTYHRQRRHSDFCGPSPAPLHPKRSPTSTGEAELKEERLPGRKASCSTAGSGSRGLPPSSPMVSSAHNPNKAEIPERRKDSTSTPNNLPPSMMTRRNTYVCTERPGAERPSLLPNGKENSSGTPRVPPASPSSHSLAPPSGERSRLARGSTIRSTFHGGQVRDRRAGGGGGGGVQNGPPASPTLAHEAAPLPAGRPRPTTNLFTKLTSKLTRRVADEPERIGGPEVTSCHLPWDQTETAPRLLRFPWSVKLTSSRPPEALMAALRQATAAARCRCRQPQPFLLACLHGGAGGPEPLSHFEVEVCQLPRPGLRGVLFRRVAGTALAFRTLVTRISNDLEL

[3] = biological target: T1, MAP/microtubule affinity-regulating kinase 4 (Homo sapiens); conditions: at 1 µM
[4] = biological target: Maternal embryonic leucine zipper kinase (Homo sapiens) (UniProt Q14680); conditions: at 0.1 µM
[5] = biological target: Maternal embryonic leucine zipper kinase (Homo sapiens) (UniProt Q14680); conditions: at 1 µM
[6] = biological target: MAP kinase-interacting serine/threonine-protein kinase 1 (Homo sapiens) (UniProt Q9BUB5); conditions: at 0.1 µM
[7] = biological target: MAP kinase-interacting serine/threonine-protein kinase 1 (Homo sapiens) (UniProt Q9BUB5); conditions: at 1 µM
[8] = biological target: MAP kinase-interacting serine/threonine-protein kinase 2 (Homo sapiens) (UniProt Q9HBH9); conditions: at 0.1 µM
[9] = biological target: MAP kinase-interacting serine/threonine-protein kinase 2 (Homo sapiens) (UniProt Q9HBH9); conditions: at 1 µM
[10] = biological target: Serine/threonine-protein kinase MARK2 (Homo sapiens) (UniProt Q7KZI7); conditions: at 0.1 µM
[11] = biological target: Serine/threonine-protein kinase MARK2 (Homo sapiens) (UniProt Q7KZI7); conditions: at 1 µM
[12] = biological target: PAS domain-containing serine/threonine-protein kinase (Homo sapiens) (UniProt Q96RG2); conditions: at 0.1 µM
[13] = biological target: PAS domain-containing serine/threonine-protein kinase (Homo sapiens) (UniProt Q96RG2); conditions: at 1 µM
[14] = biological target: Phosphorylase b kinase gamma catalytic chain, skeletal muscle/heart isoform (Homo sapiens) (UniProt Q16816); conditions: at 0.1 µM
[15] = biological target: Phosphorylase b kinase gamma catalytic chain, skeletal muscle/heart isoform (Homo sapiens) (UniProt Q16816); conditions: at 1 µM
[16] = biological target: T2, Phosphorylase b kinase gamma catalytic chain, liver/testis isoform (Homo sapiens) (UniProt P15735); conditions: at 0.1 µM
T2 sequence (whole entry): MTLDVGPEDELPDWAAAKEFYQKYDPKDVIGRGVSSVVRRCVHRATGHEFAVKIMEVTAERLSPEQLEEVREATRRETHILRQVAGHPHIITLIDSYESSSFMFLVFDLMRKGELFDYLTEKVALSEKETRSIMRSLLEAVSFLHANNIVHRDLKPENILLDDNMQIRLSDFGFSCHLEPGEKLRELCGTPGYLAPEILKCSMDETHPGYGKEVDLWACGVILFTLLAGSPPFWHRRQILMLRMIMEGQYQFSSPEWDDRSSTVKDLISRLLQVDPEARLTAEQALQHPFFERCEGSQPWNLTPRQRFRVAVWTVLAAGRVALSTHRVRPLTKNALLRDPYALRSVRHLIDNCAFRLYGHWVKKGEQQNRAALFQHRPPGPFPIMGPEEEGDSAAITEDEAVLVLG

[17] = biological target: T2, Phosphorylase b kinase gamma catalytic chain, liver/testis isoform (Homo sapiens); conditions: at 1 µM
[18] = biological target: Serine/threonine-protein kinase pim-1 (Homo sapiens) (UniProt P11309); conditions: at 0.1 µM
[19] = biological target: Serine/threonine-protein kinase pim-1 (Homo sapiens) (UniProt P11309); conditions: at 1 µM
[20] = biological target: Serine/threonine-protein kinase pim-2 (Homo sapiens) (UniProt Q9P1W9); conditions: at 0.1 µM;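 note: reported value is the mean percent inhibition of PIM2, measured in the GSK PKIS kinase inhibitor set screen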
Sequence of Serine/threonine-protein kinase pim-2 (Homo sapiens) (Q9P1W9 whole entry, looked up): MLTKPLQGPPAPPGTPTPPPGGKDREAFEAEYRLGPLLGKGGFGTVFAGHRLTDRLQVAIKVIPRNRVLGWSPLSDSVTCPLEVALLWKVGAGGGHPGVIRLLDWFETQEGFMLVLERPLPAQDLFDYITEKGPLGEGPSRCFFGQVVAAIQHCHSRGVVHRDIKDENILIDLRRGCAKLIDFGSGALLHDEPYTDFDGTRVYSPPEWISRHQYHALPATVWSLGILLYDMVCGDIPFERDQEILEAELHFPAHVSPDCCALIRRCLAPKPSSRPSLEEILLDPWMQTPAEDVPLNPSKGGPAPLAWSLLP

Sequence of Phosphorylase b kinase gamma catalytic chain, skeletal muscle/heart isoform (Homo sapiens) (Q16816 whole entry, looked up, canonical isoform): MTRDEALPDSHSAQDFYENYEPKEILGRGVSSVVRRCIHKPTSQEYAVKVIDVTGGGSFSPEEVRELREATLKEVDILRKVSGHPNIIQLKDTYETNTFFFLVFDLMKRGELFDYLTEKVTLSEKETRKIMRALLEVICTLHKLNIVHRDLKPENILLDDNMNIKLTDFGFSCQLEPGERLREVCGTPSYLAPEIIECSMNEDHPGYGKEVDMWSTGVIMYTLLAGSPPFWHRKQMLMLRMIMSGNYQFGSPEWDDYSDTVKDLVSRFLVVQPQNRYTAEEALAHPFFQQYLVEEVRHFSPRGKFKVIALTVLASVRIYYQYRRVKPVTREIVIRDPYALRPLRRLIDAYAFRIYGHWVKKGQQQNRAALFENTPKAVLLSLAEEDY
Sequence of Serine/threonine-protein kinase pim-1 (Homo sapiens) (P11309 whole entry, looked up): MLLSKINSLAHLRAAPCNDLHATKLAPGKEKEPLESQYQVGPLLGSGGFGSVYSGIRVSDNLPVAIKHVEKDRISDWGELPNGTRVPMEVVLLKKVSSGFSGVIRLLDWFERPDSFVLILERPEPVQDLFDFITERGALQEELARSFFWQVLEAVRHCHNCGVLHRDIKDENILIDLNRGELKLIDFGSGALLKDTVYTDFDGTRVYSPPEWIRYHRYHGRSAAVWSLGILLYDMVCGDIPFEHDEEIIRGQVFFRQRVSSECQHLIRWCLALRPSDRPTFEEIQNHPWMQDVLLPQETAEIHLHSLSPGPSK
Sequence of MAP/microtubule affinity-regulating kinase 3 (Homo sapiens) (P27448 whole entry, looked up): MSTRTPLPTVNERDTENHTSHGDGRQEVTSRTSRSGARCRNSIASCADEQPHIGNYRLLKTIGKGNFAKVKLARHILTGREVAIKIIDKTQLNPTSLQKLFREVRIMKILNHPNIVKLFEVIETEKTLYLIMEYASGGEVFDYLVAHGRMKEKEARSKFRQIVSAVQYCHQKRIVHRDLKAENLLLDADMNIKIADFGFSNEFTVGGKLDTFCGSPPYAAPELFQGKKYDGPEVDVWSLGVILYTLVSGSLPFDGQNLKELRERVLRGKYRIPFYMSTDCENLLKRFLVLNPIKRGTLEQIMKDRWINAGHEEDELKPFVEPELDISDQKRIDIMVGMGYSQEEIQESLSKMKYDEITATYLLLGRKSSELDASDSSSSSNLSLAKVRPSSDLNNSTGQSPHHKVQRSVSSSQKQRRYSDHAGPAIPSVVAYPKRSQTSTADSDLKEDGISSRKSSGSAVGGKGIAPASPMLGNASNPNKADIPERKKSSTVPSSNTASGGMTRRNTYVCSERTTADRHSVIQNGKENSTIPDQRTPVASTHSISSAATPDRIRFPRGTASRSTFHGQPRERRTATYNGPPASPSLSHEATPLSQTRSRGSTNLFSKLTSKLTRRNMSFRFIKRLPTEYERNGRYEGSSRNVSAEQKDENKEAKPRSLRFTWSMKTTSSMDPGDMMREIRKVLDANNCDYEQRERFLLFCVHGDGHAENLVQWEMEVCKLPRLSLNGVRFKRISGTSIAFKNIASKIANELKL
Sequence of Serine/threonine-protein kinase MARK2 (Homo sapiens) (Q7KZI7 whole entry, the tested form may be a part): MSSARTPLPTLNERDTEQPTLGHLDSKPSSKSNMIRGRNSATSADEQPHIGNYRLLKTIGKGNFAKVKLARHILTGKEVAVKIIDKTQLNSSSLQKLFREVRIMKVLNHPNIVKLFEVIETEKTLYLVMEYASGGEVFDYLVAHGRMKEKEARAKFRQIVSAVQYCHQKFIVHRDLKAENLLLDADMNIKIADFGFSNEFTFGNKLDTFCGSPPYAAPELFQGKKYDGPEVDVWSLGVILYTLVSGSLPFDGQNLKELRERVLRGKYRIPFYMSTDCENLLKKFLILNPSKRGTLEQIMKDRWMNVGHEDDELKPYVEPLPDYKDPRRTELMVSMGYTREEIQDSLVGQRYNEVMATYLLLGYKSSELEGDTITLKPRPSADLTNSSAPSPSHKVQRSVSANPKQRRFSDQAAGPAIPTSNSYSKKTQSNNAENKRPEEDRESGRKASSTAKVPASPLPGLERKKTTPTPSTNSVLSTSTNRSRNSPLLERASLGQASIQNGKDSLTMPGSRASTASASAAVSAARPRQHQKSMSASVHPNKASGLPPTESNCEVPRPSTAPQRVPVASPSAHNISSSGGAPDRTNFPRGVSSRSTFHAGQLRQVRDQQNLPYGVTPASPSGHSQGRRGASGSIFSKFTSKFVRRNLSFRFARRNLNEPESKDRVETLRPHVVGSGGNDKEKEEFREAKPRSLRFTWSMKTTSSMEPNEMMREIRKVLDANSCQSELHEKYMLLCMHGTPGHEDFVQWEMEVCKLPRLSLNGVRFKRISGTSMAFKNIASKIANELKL
Sequence of PAS domain-containing serine/threonine-protein kinase (Homo sapiens) (Q96RG2 whole entry, the tested form may be a part, canonical isoform): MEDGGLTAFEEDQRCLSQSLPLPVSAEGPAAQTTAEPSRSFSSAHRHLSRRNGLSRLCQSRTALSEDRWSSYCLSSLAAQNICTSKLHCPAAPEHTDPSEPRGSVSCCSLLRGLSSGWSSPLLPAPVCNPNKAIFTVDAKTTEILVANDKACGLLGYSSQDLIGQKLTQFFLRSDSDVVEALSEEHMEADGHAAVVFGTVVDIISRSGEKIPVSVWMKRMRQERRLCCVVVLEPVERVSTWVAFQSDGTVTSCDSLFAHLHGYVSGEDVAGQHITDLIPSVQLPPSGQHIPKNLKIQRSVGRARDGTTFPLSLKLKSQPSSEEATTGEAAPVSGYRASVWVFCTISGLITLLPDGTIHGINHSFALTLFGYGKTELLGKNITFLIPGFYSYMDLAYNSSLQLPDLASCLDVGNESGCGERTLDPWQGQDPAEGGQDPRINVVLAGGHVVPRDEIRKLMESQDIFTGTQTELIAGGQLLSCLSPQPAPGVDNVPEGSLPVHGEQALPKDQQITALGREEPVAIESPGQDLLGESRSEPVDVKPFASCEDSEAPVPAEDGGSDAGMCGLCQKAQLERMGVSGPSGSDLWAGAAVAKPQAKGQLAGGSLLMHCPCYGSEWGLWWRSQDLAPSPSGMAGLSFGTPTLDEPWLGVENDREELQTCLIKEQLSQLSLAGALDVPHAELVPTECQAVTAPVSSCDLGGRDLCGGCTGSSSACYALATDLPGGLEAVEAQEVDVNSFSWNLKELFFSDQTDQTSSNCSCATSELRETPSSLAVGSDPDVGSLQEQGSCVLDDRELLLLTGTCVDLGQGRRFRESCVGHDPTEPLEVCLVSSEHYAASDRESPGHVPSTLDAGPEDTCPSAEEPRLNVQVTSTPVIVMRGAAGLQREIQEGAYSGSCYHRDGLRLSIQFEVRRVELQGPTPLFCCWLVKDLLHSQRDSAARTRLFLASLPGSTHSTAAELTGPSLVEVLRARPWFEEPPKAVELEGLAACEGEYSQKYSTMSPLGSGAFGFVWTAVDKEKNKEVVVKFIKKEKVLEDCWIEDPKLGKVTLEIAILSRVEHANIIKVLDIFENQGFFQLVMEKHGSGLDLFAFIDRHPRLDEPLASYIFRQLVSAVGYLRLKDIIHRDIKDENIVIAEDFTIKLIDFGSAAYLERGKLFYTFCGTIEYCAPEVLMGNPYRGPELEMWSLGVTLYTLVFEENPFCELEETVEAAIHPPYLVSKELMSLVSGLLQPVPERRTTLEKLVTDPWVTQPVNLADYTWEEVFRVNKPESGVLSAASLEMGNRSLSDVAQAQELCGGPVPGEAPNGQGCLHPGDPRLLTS
Sequence of MAP kinase-interacting serine/threonine-protein kinase 1 (Homo sapiens) (Q9BUB5 whole entry, looked up): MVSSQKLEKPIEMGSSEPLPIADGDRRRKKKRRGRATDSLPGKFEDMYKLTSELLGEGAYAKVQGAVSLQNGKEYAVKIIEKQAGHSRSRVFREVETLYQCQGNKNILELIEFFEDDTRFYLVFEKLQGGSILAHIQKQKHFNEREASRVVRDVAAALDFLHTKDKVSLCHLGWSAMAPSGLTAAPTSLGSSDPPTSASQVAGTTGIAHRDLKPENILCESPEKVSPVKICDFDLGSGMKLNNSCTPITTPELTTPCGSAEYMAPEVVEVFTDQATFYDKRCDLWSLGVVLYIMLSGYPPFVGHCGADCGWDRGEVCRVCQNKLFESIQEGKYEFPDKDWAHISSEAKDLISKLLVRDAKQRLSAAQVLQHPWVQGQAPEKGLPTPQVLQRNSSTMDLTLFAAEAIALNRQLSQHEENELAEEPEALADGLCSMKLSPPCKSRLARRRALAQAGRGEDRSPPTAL
Sequence of Maternal embryonic leucine zipper kinase (Homo sapiens) (Q14680 whole entry, looked up): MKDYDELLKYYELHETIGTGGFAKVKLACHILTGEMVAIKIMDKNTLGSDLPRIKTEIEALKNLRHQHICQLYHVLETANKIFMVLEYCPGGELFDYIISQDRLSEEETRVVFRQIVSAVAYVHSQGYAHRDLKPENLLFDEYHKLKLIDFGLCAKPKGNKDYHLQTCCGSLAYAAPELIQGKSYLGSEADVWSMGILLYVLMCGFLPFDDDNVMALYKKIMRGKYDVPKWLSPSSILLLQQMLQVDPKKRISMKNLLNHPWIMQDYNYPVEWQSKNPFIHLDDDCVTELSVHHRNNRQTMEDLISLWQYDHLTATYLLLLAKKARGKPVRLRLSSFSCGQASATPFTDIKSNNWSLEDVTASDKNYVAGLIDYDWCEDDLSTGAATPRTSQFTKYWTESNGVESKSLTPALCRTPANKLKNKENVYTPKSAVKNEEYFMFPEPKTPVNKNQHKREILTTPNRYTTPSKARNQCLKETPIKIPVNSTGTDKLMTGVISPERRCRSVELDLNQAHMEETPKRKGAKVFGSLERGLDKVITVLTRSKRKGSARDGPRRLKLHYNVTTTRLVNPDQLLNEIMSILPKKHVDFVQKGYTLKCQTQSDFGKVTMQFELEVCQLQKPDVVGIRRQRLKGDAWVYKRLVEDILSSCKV

| Structure (SMILES) | inhibition [1] [%] | inhibition [2] [%] | inhibition [3] [%] | inhibition [4] [%] | inhibition [5] [%] | inhibition [6] [%] | inhibition [7] [%] | inhibition [8] [%] | inhibition [9] [%] | inhibition [10] [%] | inhibition [11] [%] | inhibition [12] [%] | inhibition [13] [%] | inhibition [14] [%] | inhibition [15] [%] | inhibition [16] [%] | inhibition [17] [%] | inhibition [18] [%] | inhibition [19] [%] | inhibition [20] [%] |
| --- | --- | --- | --- | --- | --- | --- | --- | --- | --- | --- | --- | --- | --- | --- | --- | --- | --- | --- | --- | --- |
| O=C1Nc2ccccc2/C1=C/Nc1ccc2[nH]c(=O)[nH]c2c1 | 27.5 | 4.86 | 27.1 | 5.79 | 41.4 | 5.46 | 14 | 2.62 | 10.9 | 3.32 | 13.4 | 12.4 | 64.1 | 10.5 | 42.6 | 7.44 | 21.4 | -0.21 | 2.44 | 0.27 |
| C[C@@H](Oc1cc(-n2cnc3ccc(OC[C@@H](O)CO)cc32)sc1C(N)=O)c1ccccc1Cl | 5.81 | 1.02 | 5.24 | -2.58 | 3.21 | -0.74 | 2.69 | 0.15 | 2.94 | -0.27 | 4.76 | 0.26 | 1.99 | 0.98 | 4.08 | -2.13 | -1.44 | 2.14 | 19.1 | -0.13 |
| COc1cc2ncnc(Nc3ccc4c(cnn4Cc4ccccc4)c3)c2cc1OC | 2.6 | 1.05 | 3.55 | 3.54 | 8.01 | 2.44 | 18 | 0.99 | 17.1 | -0.07 | 3.96 | 0.55 | -0.09 | 3.79 | 8.41 | 2.67 | 2.41 | 0.14 | 1.19 | 0.05 |
| Cc1cc(-c2ccccn2)cc(C)c1/C=C/c1cncc(-c2nn[nH]n2)c1 | 7.09 | 2.52 | 3.91 | 4.28 | 9.19 | 2.08 | 3.07 | 0.76 | 2.73 | 1.02 | 4.96 | -0.97 | -1.06 | 3.51 | 7 | 1.5 | 5.59 | 1.73 | 2.55 | 0.01 |
| Nc1ccc(C#Cc2cncnc2Nc2ccc(OCc3cccc(F)c3)c(Cl)c2)cc1 | 2.52 | 2.36 | 1.95 | 2.97 | 1.48 | 2.04 | 10.7 | 0.63 | 7.26 | -0.22 | 0.46 | 1.09 | 1.56 | 4.22 | 2.49 | 3.68 | 4.32 | 0.21 | 1.21 | 0.43 |
| COc1cccc(-n2ncc3c(N/N=C/c4ccc(S(C)(=O)=O)cc4)ncnc32)c1 | 4.26 | 1.03 | 3.52 | 3.61 | 4.85 | 23.2 | 34.2 | 16.7 | 23.9 | 0.16 | 3.41 | -0.17 | 0.02 | 2.42 | 2.63 | 1.57 | 2.21 | -0.52 | 1.73 | -3.69 |
| Nc1nccc(C#Cc2cncnc2Nc2ccc(OCc3cccc(F)c3)c(Cl)c2)n1 | 11.2 | 3.04 | 7.4 | 2.92 | 5.11 | 3.59 | 14 | 2.98 | 8.39 | 1.67 | 8.86 | -0.05 | -3.04 | 6.86 | 27.5 | 4.05 | 2.05 | 1.29 | 1.16 | 0.62 |
| NS(=O)(=O)c1cccc(Nc2cc(-c3ccc(F)cc3)n[nH]2)c1 | 19 | 3.62 | 20.2 | 0.82 | 4.1 | 2.78 | 10.7 | 3.32 | 13 | 1.43 | 9.04 | 0.67 | 2.88 | 2.8 | 14.5 | 4.37 | 8.84 | 1.38 | 1.68 | 0.15 |
| O=C(Nc1ccc(Oc2ccc3[nH]c(NC(=O)c4ccco4)nc3c2)cc1)Nc1cc(C(F)(F)F)ccc1F | -0.23 | 0.1 | 2.11 | 0.54 | 8.57 | 3.42 | 28.4 | 2.04 | 37.3 | -0.8 | 0.83 | 0.28 | 0.06 | 0.41 | 8.29 | 0.46 | -0.56 | 0.14 | 1.19 | -3.36 |
| CN(C)c1cc2c(Nc3ccc4c(cnn4Cc4ccccc4)c3)ncnc2cn1 | -0.35 | 1.14 | 1.04 | 2.68 | 2.1 | 3.47 | 19.4 | 3.73 | 23 | 0.19 | 0.46 | 0.31 | -1.1 | 2.72 | 4.62 | 3.31 | 1.97 | -0.22 | 1.78 | -0.29 |
| COc1ccc(-c2nn3ncccc3c2-c2ccnc(Nc3cccc(C(F)(F)F)c3)n2)cc1 | 3.49 | 1.29 | 1.74 | 2.53 | 1.64 | 1.88 | 3.34 | 0.77 | 1.76 | -0.74 | 1.37 | 0.84 | 0.1 | 3.78 | 4.58 | 4.42 | 4.66 | 0.05 | 0.66 | 0.02 |
| CC(C)c1ccc(Nc2nccc(-c3cnn4ncccc34)n2)cc1 | 3.95 | 0.24 | 2.61 | 5.96 | 26.3 | 3.64 | 11.8 | 2.64 | 15.2 | -1.19 | 1.01 | -0.78 | -0.93 | 2.33 | 7.97 | 4.16 | 3.83 | -0.71 | 2.45 | -0.13 |
| O=S(=O)(CCOCc1ccc(-c2ccc3ncnc(Nc4ccc(OCc5cccc(F)c5)c(Cl)c4)c3c2)o1)c1ccccc1 | 1.33 | 1.36 | 3.69 | 3.07 | 7.12 | 1.49 | 4.07 | -0.55 | 4.88 | -0.42 | 3.35 | -0.23 | -0.13 | 1.12 | 5.02 | 1.75 | -0.77 | 1.1 | 2.1 | 0.88 |
